Assay results: PubChem BioAssay (EPA / NIEHS)
Results filed as inconclusive are left out. The source holds several records for some structures; these can differ, active in one and inactive in another. The source made the active and inactive calls. Rule for the calls, unless noted: active = hit-call score of the fitted dose curve at least 0.9, where 1 is the maximum; inconclusive = response in the unintended direction; inactive = score below 0.9.

What was measured:
[1] = read-out: Transforming Growth Factor (TGFA), TGFA (gene 7039); assay: LTEA_HepaRG_TGFA: Life Technologies and Expression Analysis (LTEA) Assay for Transforming Growth Factor (TGFA) using HepaRG (AID 2283532; active = hit-call score of the fitted dose curve at least 0.9, where 1 is the maximum; inactive = score below 0.9); conditions: mRNA level, 48 h; actives raise or lower the signal
How it was run: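 Differentiated HepaRG cells exposed 48 hours in serum-free induction medium, 0.5% DMSO vehicle, 8-point half-log series from 100 uM, in duplicate. TGFA mRNA by TaqMan qRT-PCR, normalised to ACTB, GAPDH, POLR2A; bidirectional fit versus DMSO.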

[2] = read-out: Transforming Growth Factor (TGFB1), TGFB1 (gene 7040); assay: LTEA_HepaRG_TGFB1: Life Technologies and Expression Analysis (LTEA) Assay for Transforming Growth Factor (TGFB1) Transporter using HepaRG (AID 2283533; active = hit-call score of the fitted dose curve at least 0.9, where 1 is the maximum; inactive = score below 0.9); conditions: mRNA level, 48 h; actives raise or lower the signal
How it was run: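 qRT-PCR readout of TGFB1 transcript in HepaRG lysates, normalized to three housekeeping genes; gain or loss of signal fitted relative to 0.5% DMSO vehicle. Exposure: 48 h, 8-point curve from 100 uM, duplicate wells.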

TIMP1, TIMP1 (gene 7076) = assay: LTEA_HepaRG_TIMP1: Life Technologies and Expression Analysis (LTEA) Assay for TIMP1 using HepaRG (AID 2283534; active = hit-call score of the fitted dose curve at least 0.9, where 1 is the maximum; inactive = score below 0.9;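 note: TaqMan qRT-PCR signal normalized to ACTB GAPDH and POLR2A housekeeping genes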); conditions: mRNA level, 48 h; actives raise or lower the signal
How it was run: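 HepaRG, 48 h exposure, 8-pt half-log series from 100 uM in 0.5% DMSO, duplicates; TIMP1 transcript by Fluidigm qRT-PCR, housekeeping-normalized; bidirectional curve fit vs DMSO baseline.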

[3] = read-out: Tumor necrosis factor receptor 1 (TNFRSF1A), TNFRSF1A (gene 7132); assay: LTEA_HepaRG_TNFRSF1A: Life Technologies and Expression Analysis (LTEA) Assay for Tumor necrosis factor receptor 1 (TNFRSF1A) using HepaRG (AID 2283535; active = hit-call score of the fitted dose curve at least 0.9, where 1 is the maximum; inactive = score below 0.9); conditions: mRNA level, 48 h; actives raise or lower the signal
How it was run: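 HepaRG, 48 h plating then 48 h chemical exposure, serum-free induction media; 8-pt CRC from 100 uM, half-log, 0.5% DMSO vehicle, duplicates. Readout: TaqMan qRT-PCR (Fluidigm), housekeeping-gene normalized; bidirectional fit vs DMSO.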

[4] = read-out: Cellular tumor antigen p53 (Homo sapiens) (UniProt P04637); assay: LTEA_HepaRG_TP53: Life Technologies and Expression Analysis (LTEA) Assay for Tumor Protein P53 (TP53) using HepaRG (AID 2283537; active = hit-call score of the fitted dose curve at least 0.9, where 1 is the maximum; inactive = score below 0.9); conditions: mRNA level, 48 h; actives raise or lower the signal
How it was run: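 Gain or loss of TP53 mRNA signal is scored relative to 0.5% DMSO after 48 h chemical treatment of HepaRG liver cells, tested in duplicate at eight half-log concentrations up to 100 uM.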

[5] = read-out: UDP glucuronosyltransferase (UGT1A1), UGT1A1 (gene 54658); assay: LTEA_HepaRG_UGT1A1: Life Technologies and Expression Analysis (LTEA) Assay for UDP glucuronosyltransferase (UGT1A1) using HepaRG (AID 2283538; active = hit-call score of the fitted dose curve at least 0.9, where 1 is the maximum; inactive = score below 0.9); conditions: mRNA level, 48 h; actives raise or lower the signal
How it was run: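 HepaRG cells, 0.5% DMSO vehicle, 48 h exposure in serum-free induction medium to 8-point half-log series topping at 100 uM, in duplicate. UGT1A1 mRNA by Fluidigm qRT-PCR, normalized to ACTB/GAPDH/POLR2A; bidirectional fit versus DMSO.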

[6] = read-out: X-box binding protein 1 (XBP1), XBP1 (gene 7494); assay: LTEA_HepaRG_XBP1: Life Technologies and Expression Analysis (LTEA) Assay for X-box binding protein 1 (XBP1) using HepaRG (AID 2283540; active = hit-call score of the fitted dose curve at least 0.9, where 1 is the maximum; inactive = score below 0.9); conditions: mRNA level, 48 h; actives raise or lower the signal
How it was run: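 HepaRG, 48 h exposure, 8-pt half-log CRC top 100 uM, 0.5% DMSO vehicle, duplicates. Readout: TaqMan qRT-PCR of XBP1 mRNA, housekeeping-normalised (ACTB/GAPDH/POLR2A); bidirectional fit vs DMSO baseline.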

[7] = LTEA_HepaRG_LDH_cytotoxicity: Cytotoxicity Assessment in the Life Technologies and Expression Analysis (LTEA) Assay (AID 2283563);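 for AC50: LDH activity released into spent culture medium as a marker of cell death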
How it was run: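 HepaRG (human liver line), 48 h exposure, 8-pt half-log series from 100 uM, 0.5% DMSO vehicle, duplicates. Read-out: LDH in spent medium. Positive-direction fit vs DMSO baseline.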

[8] = ATG_XTT_Cytotoxicity: Cytotoxicity Assessment in the Attagene TRANS-FACTORIAL HepG2 Assay (AID 2283584)
How it was run: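 XTT readout of cell number in transfected HepG2 cells, 24 h post-dosing; DMSO serves as negative control and baseline, with activity taken as loss of viability signal.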

[9] = TOX21_p53_BLA_p2_viability: Viability Assessment in the Tox21 HCT-116 p53 Agonism Beta-lactamase Assay, Phase 2 (AID 2283591);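 note: compound exposure lasted 16 h at 37 °C; actives lower the ATP signal meaning cytotoxicity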
How it was run: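 HCT116 p53-bla cells, 4000/well, dosed after 5 h plating (217-fold dilution of DMSO stocks) and incubated 16 h at 37C. Viability taken as cellular ATP by CellTiter-Glo luminescence after 30 min RT; signal loss marks cytotoxicity.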

[10] = biological target: Cellular tumor antigen p53 (Homo sapiens) (UniProt P04637); assay: TOX21_p53_BLA_p2_ratio: Tox21 HCT-116 p53 Agonism Beta-lactamase Assay, Ratio, Phase 2 (AID 2283592)
Sequence of Cellular tumor antigen p53 (Homo sapiens) (P04637 whole entry, looked up): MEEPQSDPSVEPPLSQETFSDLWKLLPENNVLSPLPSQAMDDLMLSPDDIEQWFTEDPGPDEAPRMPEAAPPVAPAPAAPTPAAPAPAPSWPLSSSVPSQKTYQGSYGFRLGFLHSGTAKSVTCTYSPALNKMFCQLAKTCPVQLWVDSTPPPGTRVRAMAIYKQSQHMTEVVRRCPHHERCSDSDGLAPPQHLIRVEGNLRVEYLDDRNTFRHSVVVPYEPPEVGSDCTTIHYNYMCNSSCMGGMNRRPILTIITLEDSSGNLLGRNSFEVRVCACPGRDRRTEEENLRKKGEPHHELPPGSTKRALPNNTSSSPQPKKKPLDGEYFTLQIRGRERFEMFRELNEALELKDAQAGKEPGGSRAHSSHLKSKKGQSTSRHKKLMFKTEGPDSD
How it was run: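 In this cell-based reporter format, HCT116 cells were dosed with chemicals delivered from DMSO by 217-fold dilution and incubated 16 h at 37C. Emission at 460 and 530 nm after 2 h CCF4-AM loading provided the ratio, fitted upward versus DMSO.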

[11] = TOX21_p53_BLA_p3_viability: Viability Assessment in the Tox21 HCT-116 p53 Agonism Beta-lactamase Assay, Phase 3 (AID 2283593);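 note: cells exposed to compound for 16 h before reading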
How it was run: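 HCT116 cells, 4000/well, dosed 5 h after plating by pin transfer (217-fold dilution from DMSO stock) and incubated 16 h at 37C, 5% CO2. Viability read as ATP luminescence with CellTiter-Glo after 30 min at room temperature.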

[12] = biological target: Cellular tumor antigen p53 (Homo sapiens) (UniProt P04637); assay: TOX21_p53_BLA_p3_ratio: Tox21 HCT-116 p53 Agonism Beta-lactamase Assay, Ratio, Phase 3 (AID 2283596)
How it was run: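 HCT116 p53-bla cells (4000/well) given compound in DMSO (217-fold dilution) after 5 h, incubated 16 h at 37C. CCF4-AM substrate 2 h at room temperature; 460/530 nm emission ratio, gain fitted against DMSO.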

[13] = TOX21_p53_BLA_p4_viability: Viability Assessment in the Tox21 HCT-116 p53 Agonism Beta-lactamase Assay, Phase 4 (AID 2283597);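 note: hits lower the luminescence signal meaning cytotoxicity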
How it was run: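 We seeded HCT116 p53 reporter cells at 4000/well and waited 5 h. We then added compounds in DMSO at a 217-fold dilution and incubated for 16 h. Viability was read as CellTiter-Glo luminescence after 30 min at RT.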

[14] = biological target: Cellular tumor antigen p53 (Homo sapiens) (UniProt P04637); assay: TOX21_p53_BLA_p5_ratio: Tox21 HCT-116 p53 Agonism Beta-lactamase Assay, Ratio, Phase 5 (AID 2283599)
How it was run: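 HCT-116 p53-bla cells (4000/well) plated 5 h, dosed with compound (217-fold DMSO dilution) for 16 h at 37 C; CCF4-AM substrate 2 h at room temperature. Activity is the 460/530 nm emission ratio (405 nm excitation), fitted in gain-of-signal direction versus DMSO.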

[15] = TOX21_p53_BLA_p5_viability: Viability Assessment in the Tox21 HCT-116 p53 Agonism Beta-lactamase Assay, Phase 5 (AID 2283600)
How it was run: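 Compounds, pinned from DMSO at 217-fold dilution, were left on the cells for 16 h. The viability endpoint was ATP content measured by CellTiter-Glo luminescence, where falling signal reflects cytotoxicity.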

[16] = biological target: Cellular tumor antigen p53 (Homo sapiens) (UniProt P04637); assay: TOX21_p53_BLA_p4_ratio: Tox21 HCT-116 p53 Agonism Beta-lactamase Assay, Ratio, Phase 4 (AID 2283601)
How it was run: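 HCT-116 p53 beta-lactamase reporter cells (4000/well) preincubated 5 h, then compound (217-fold dilution of DMSO stock) for 16 h at 37C. CCF4-AM substrate added 2 h at room temperature; 460/530 nm emission ratio fitted upward versus DMSO.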

[17] = read-out: Thyroid Hormone Responsive (THRSP), THRSP (gene 7069); assay: LTEA_HepaRG_THRSP: Life Technologies and Expression Analysis (LTEA) Assay for Thyroid Hormone Responsive (THRSP) using HepaRG (AID 2283536; active = hit-call score of the fitted dose curve at least 0.9, where 1 is the maximum; inactive = score below 0.9); conditions: mRNA level, 48 h; actives raise or lower the signal
How it was run: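 Differentiated HepaRG cells treated 48 h in serum-free induction medium with 8 half-log concentrations up to 100 uM (0.5% DMSO), duplicates. THRSP mRNA by TaqMan qRT-PCR normalised to ACTB, GAPDH, POLR2A; bidirectional fit versus DMSO.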

[18] = Tanguay_ZF_120hpf_MORT_legacy: (Legacy) Oregon State University Tanguay Lab 120 Hour Post-fertilization zebrafish Assay for Mortality (AID 2283633)
How it was run: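 Brightfield scoring of embryo death (binary) at 24 and 120 hpf; static exposure 6–120 hpf, 28C, sealed and foil-covered. Pronase-dechorionated 5D wild-type larvae, single embryo per well. DMSO 0.64% v/v; trimethyltin chloride 5uM positive control.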

Measured: AC50

Nc1ccc(Cl)cc1N
active: [1] 16.1 µM | [2] 12.9 µM | [3] 50 µM | [4] 12.4 µM | [5] 37.8 µM | [6] 21 µM | [7] 35.2 µM | [14] 74.7 µM
inactive: TIMP1, TIMP1 (gene 7076) | [8] | [9] | [10] | [11] | [12] | [13] | [14] | [15] | [16]

CCOC(=O)[C@]1(c2ccccc2)Oc2ccccc2[C@@H]1N
active: [1] 70.9 µM | [3] 90.8 µM | [17] 3.18 µM | [5] 83.1 µM | [7] 77.6 µM
inactive: [2] | [6]

CCCCCCCCCCCCCN1CC(C)OC(C)C1 (stereo not given)
not listed: [8] | [9] | [10] | [13] | [14] | [15] | [17]
inactive: all other assays above

c1ccc(N=Nc2ccccc2)cc1
not listed: [3] | [8] | [11] | [13] | [15] | [18]
inactive: all other assays above

CCC(C)c1ccc(O)cc1 (stereo not given)
not listed: [17] | [18]
inactive: all other assays above

[O-][Cl+]O
not listed: [10] | [11] | [12] | [13] | [16] | [17]
inactive: all other assays above
